Hits are enriched below; roughly 0.18% of the tested compounds scored in any of these assays.
Imprint erasure = genomic imprint erasure induction | mouse ES Peg3-LacZ reporter, beta-gal luminescence, 40 h | Potency, µM (series often up to 60.7 µM), for inactives: at the highest dose activity change, positive = activation, usual class: activators | actives 0.02% (n = 110,000) | AID 1948; also: potency is read from the fitted curve at half-maximal effect
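Each well holds 300 Peg3LacZ-Neo (maternal) female ES cells incubated 40 h at 37C, 5% CO2. LacZ is measured by BetaGlo luminescence, with AC50 and maximum efficacy derived from dose-response curves.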
GFP derepression = derepresses silenced GFP locus in mouse C127i cells; Potency, µM (series often up to 46.1 µM), inactives show top-dose GFP derepression (activation); actives 0.09% (n = 68,000); mouse C127i GFP locus derepression, cytometry, 30 h; also: % of control where 0% means no effect
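Murine C127i mammary cells carrying a silenced, stably integrated CMV-driven GFP reporter were treated with compound for 30 hours at 37 C. After PBS washes, GFP-positive cells were counted by laser-scanning microplate cytometry.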
IkB signaling = inhibitors of IkB signaling in ABC-DLBCL cells | actives 0.04% (n = 110,000) | Potency, µM (series often up to 57.1 µM), without a hit: top-dose IkBa stabilization activation | AID 445 | ABC-DLBCL IkBa-CBG/CBR dual luciferase ratio, 4 h; response scale: scaled: untreated 0%, proteasome inhibitor 100%; active = well fitted curve in the direction sought with a large enough effect in the signal ratio, not every such curve was filed as active; inconclusive = small, poorly fitted or top-dose-only effect, or a change in a side signal; the % refers to the signal ratio;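 also: potency is read from the fitted curve at half-maximal effect; the direction sought is a rising ratio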
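Luminescence ratio of IκBα-fused green versus native red beetle luciferase in OCI-Ly3 cells, 4 h post-doxycycline with compound; red signal alone, scaled from basal (0%) to zero light (-100%), flagged nonspecific or cytotoxic effects.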
USP2a inh = USP2a (human) protease inhibition. O75604. USP2a enzymatic assay, qHTS inhibition. Potency, µM (titrated, usually from 38.3 µM), for the others: at the top dose activity change, negative = inhibition, usual class: inhibitors. actives 0.1% (n = 60,000); also: potency is read from the fitted curve at half-maximal effect; nearly all actives have a fitted effect of over 60% in size
Target sequence (O75604 whole entry, looked up): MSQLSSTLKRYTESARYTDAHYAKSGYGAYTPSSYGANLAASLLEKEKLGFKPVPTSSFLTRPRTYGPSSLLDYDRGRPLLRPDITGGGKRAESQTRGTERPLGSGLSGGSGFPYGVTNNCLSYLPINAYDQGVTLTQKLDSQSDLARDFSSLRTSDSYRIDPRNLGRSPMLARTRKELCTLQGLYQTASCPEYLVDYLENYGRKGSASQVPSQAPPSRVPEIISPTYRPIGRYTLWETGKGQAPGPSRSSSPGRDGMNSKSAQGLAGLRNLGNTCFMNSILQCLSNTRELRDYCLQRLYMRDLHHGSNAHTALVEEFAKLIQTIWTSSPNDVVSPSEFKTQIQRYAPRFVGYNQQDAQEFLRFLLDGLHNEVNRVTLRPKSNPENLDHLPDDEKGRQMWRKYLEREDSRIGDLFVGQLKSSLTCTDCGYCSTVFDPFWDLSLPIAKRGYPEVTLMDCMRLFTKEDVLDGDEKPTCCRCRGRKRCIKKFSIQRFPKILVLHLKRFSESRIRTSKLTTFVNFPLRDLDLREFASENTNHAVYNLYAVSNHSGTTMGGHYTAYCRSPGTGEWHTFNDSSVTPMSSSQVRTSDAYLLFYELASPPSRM
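20 nM USP2 core + cpd, 30 min RT; add 20 nM Ub-PLA2/20 uM NBD C6-HPC; read Ex460/Em535 at 0 h and 2.5 h. Normalized to NEM; qHTS curve fit/classification.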
HBB splice mod = alters splicing of the hemoglobin beta chain; HBB splicing reporter cell assay, activation; EGFP reporter with mutant IVS2-654 intron; response scale: normalised to 500 nM splice-correcting PNA; Potency, µM (titrated, usually from 46.1 µM), for the others: at the highest dose activation, hits mostly activators; actives 0.06% (n = 65,000); also: potency is read from the fitted curve at half-maximal effect; 0% is about no effect
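HeLa cells stably expressing EGFP interrupted by mutant beta-globin intron 2 (IVS2-654), 500/well in 2% FCS. Treated with compound for 2 days at 37C. Splicing correction scored as total well GFP intensity (488 nm excitation, 500-520 nm emission); 500 nM antisense PNA served as control.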
Ub-GFP proteasome = proteasome inhibitors stabilizing ubiquitin-GFP reporter | Ubiquitin-GFP reporter cells, proteasome inhibition, GFP fluorescence; response scale: untreated = 0%, 10 µM MG-132 = 100% | Potency, µM (titrated, usually from 45.9 µM), inactives show top-dose activation (GFP accumulation), usual class: activators | 67,000 tested, under 10 active | AID 526; active = well fitted activation curve with a large enough effect, not every such curve was filed as active; inconclusive = small, poorly fitted or top-dose-only effect, or another doubt; inactive = no such curve, though single readings can be large or run the other way; also: potency is read from the fitted curve at half-maximal effect
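GFP accumulation read-out: laser plate cytometry counting ubiquitin(G76V)-GFP-expressing U2OS cells after 4 hr compound exposure at 37 °C. Titrations spanned 46 uM to 2.9 nM; 0% = basal, 100% = 10 uM MG-132; concentration-response curves fitted.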
* = called active by the depositor; ! = not confirmed by another sample; [ ] = dose if it differs, or a comment. Unless noted, calls follow the shape of the dose curve; as a rule, active = well fitted curve in the direction sought with a large enough effect; inconclusive = small, poorly fitted or top-dose-only effect, or another doubt; inactive = no such curve, though single readings can be large; an effect the other way counts as inactive or inconclusive.

O=C(c1ccco1)N1CCN(C(=O)C(Cc2ccccc2)NS(=O)(=O)c2cccs2)CC1 (stereo not given) was read as Imprint erasure 3.2µM*, GFP derepression 2%, IkB signaling 3%, USP2a inh 42%, HBB splice mod -5% and Ub-GFP proteasome 7%.
Screening C=C(C)Cn1c(SCC#N)nc2ccccc2c1=O returned Imprint erasure 1µM*, GFP derepression -1%, IkB signaling -2%, USP2a inh -2%, HBB splice mod -1% and Ub-GFP proteasome 0%.
Screening C=C(C)Cn1c(SCC)nc2ccccc2c1=O returned Imprint erasure 2%, GFP derepression 0%, IkB signaling -1%, HBB splice mod 0%[57.5 µM] and Ub-GFP proteasome -2%.
COc1ccc(C(=O)N2CCC3(CCCN(C(=O)NC(C)C)C3)CC2)cc1 was read as GFP derepression 7%[9.22 µM], IkB signaling 0%[11.4 µM], USP2a inh 10µM*, HBB splice mod 2% and Ub-GFP proteasome -10%.
For CN1CCC[C@@H]1c1cccnc1.O=C(O)c1ccccc1O.O=C([OH2+])c1ccccc1O.O=C([OH2+])c1ccccc1O.O=C([OH2+])c1ccccc1O.[Cu] the results were Imprint erasure -10%[10.9 µM], GFP derepression 4%[9.22 µM], IkB signaling 0%[11.4 µM], HBB splice mod 4%[9.22 µM] and Ub-GFP proteasome 3%[9.17 µM].
`Cc1cc(C)n(-c2nc(Nc3ccccc3)nc(-n3nc(C)cc3C)n2)n1` gave Imprint erasure -5%, GFP derepression 3%, IkB signaling 0%, USP2a inh 13µM* and Ub-GFP proteasome 0%.
For COc1ccc(C(C)=O)cc1COC(=O)c1cnc(C)cn1 the results were Imprint erasure 16µM*, GFP derepression -1%, IkB signaling -3%, USP2a inh 2%, HBB splice mod -3% and Ub-GFP proteasome -1%.
CCCCCCCCCCCCC/C=C\[C@H](O)[C@H](N)CO was read as GFP derepression -2%, IkB signaling -18%, HBB splice mod 2% and Ub-GFP proteasome -2%.
Screening COc1ccc(-n2c(=O)c(-c3cccs3)nc3cnc(Nc4cccc(OC)c4)nc32)cc1 returned GFP derepression 3.2µM*, IkB signaling -4%[11.4 µM], USP2a inh 87%, HBB splice mod 10µM* and Ub-GFP proteasome inconclusive.
For C[C@@H](CN1CCC(Cc2ccccc2)CC1)[C@H](O)c1ccc(O)cc1 the results were GFP derepression 1%, IkB signaling -1%, USP2a inh 3%, HBB splice mod -1% and Ub-GFP proteasome 0%.
Screening Cc1ccc(Nc2cc(C)nc(-n3nc(C)cc3C)n2)cc1 returned Imprint erasure -13%[10.9 µM] and IkB signaling -2%.
`C[C@@H]1c2cccc(O)c2C(O)=C2C(=O)[C@@]3(O)C(O)=C(C(N)=O)C(=O)[C@@H](N(C)C)[C@@H]3[C@@H](O)[C@@H]21` gave Imprint erasure -7%[16.8 µM], GFP derepression 0%[20.6 µM], IkB signaling 1%[25.6 µM], USP2a inh 16µM*, HBB splice mod 0%[20.6 µM] and Ub-GFP proteasome -9%[20.5 µM].
For O[C@@H](c1cc(-c2ccccc2)nc2c1ccc1ccccc12)C1CCCCN1 (stereo not given in full) the results were Imprint erasure -7%[10.9 µM].
`CCc1ccc(N2C(=O)c3sc4nnc(C)c(=O)n4c3C2=O)cc1` gave Imprint erasure -23%, GFP derepression 10µM*, IkB signaling 1%, USP2a inh 4%, HBB splice mod -1% and Ub-GFP proteasome -19%.
`CCCCCCCCCCCCCCCCCC(=O)NC[C@@H](COP(=O)([O-])OCC[N+](C)(C)C)OCC` gave GFP derepression -1%, IkB signaling -22%, USP2a inh 26%, HBB splice mod -1% and Ub-GFP proteasome 4%.
For Cc1cccc2cc3c(nc12)SC(=NCC1CCCO1)N(Cc1ccco1)C3 (stereo not given) the results were Imprint erasure -22%, GFP derepression 3.2µM*, IkB signaling inconclusive, HBB splice mod 0%[57.5 µM] and Ub-GFP proteasome 7%.
For CC(C)C(=O)NC(c1ccco1)c1ccc2cccnc2c1O (stereo not given) the results were Imprint erasure -31%, GFP derepression 4µM*, IkB signaling inconclusive, USP2a inh 14%, HBB splice mod -2%[9.22 µM] and Ub-GFP proteasome 13%.
For COc1c(O)cc2c(c1O)C1OC(CO)C(O)[C@H](O)[C@H]1OC2=O (stereo not given in full) the results were Imprint erasure 7.9µM* and USP2a inh -2%.
`CN(C)c1ccc(C(=C2C=CC(=[N+](C)C)C=C2)c2ccc(N(C)C)cc2)cc1` gave Imprint erasure -47%, IkB signaling inconclusive, USP2a inh 10µM* and HBB splice mod -1%.
`Cc1ccc(C)c(N2CCN(S(=O)(=O)c3ccc4oc(=O)c5ncn(C)c5c4c3)CC2)c1` gave Imprint erasure -8%[10.9 µM] and IkB signaling -3%.
For O=C(Nc1ccccc1)Nc1ccccn1 the results were Imprint erasure -54%, GFP derepression 6%, IkB signaling 1%, USP2a inh 3%, HBB splice mod -2% and Ub-GFP proteasome 5%.
CCCOc1ccccc1-c1nc(SCC(=O)c2ccccc2)n[nH]1 was read as Imprint erasure 5%[10.9 µM] and IkB signaling 8%.
For CCC(c1nnnn1Cc1ccccc1)N(Cc1ccco1)Cc1cc2cc(OC)ccc2[nH]c1=O (stereo not given) the results were GFP derepression 0%, IkB signaling 4µM*, USP2a inh 16% and Ub-GFP proteasome -2%.
C=C(CO)[C@H]1Cc2c(ccc3c(=O)c4c(oc23)COc2cc(OC)c(OC)cc2-4)O1 was read as GFP derepression 2%[9.22 µM], IkB signaling -1%[11.4 µM] and Ub-GFP proteasome 3%.

Compound activity from PubChem.
